Data on 90 molecules can be found in PubChem BioAssay AID652010 (The Scripps Research Institute Molecular Screening Center, 2013).

The whole screen tested about 370,000 compounds, of which about 4,100 (1.1%) were called active. This excerpt belongs to a sample that is enriched for actives. A number with no mark means an inactive call.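 How the source made its calls: active means inhibition above the mean over all tested compounds plus 3 SD (cut at about 3.6% in these data); inactive means the rest.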

The nature of the experiment: relief of DAX-1 repression of SF-1 activity – cell-based, luminescence, SF-1 (NR5A1), full-length DAX-1, primary screen (AID 652010).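 Further: 0% = DAX-1 cells with DMSO and 100% = cells lacking DAX-1 with DMSO.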 Conditions: HEK293T StAR-luciferase reporter, SF-1/DAX-1 repression relief; at 6.8 µM; stronger effect = higher value.
`COc1ccccc1N(C)S(=O)(=O)c1ccc(C(=O)NC2CCCCCC2)cc1`: the inhibition is -0.26%.

Take `COc1ccc2c(C(C)c3ccc(N)cc3)cn(C)c2c1` (stereo not given): the inhibition is 0.02%.

For `O=C(CSc1nnc(-c2ccccn2)n1-c1ccc(Cl)cc1)Nc1ccccc1-c1ccccc1`, the inhibition is -0.72%.

For `O=C1C(C=NCC2CCCO2)=C(O)c2ccccc21` (stereo not given), the inhibition was 4.59% (active).

As for `CC(NC(=O)COC(=O)c1ccc2ccccc2n1)c1ccccc1` (stereo not given), the inhibition was 0.44%.

For `O=C(COC(=O)/C=C/c1ccc2c(c1)OCO2)NC1CCS(=O)(=O)C1` (stereo not given), the inhibition is 0.14%.

Take `COP(=O)(O)CNC(=O)OCc1ccccc1`: the inhibition is -0.36%.

As to `COc1ccc(-c2ccc(CN3C(CC(C)C)C(=O)N(Cc4cn(CC5CCCCC5)nn4)CCS3(=O)=O)cc2)cc1` (stereo not given), the inhibition was 2.67%.

On to `O=S(=O)(NCC1CCCO1)c1ccc2ccccc2c1` (stereo not given), for which the inhibition was -0.46%.

`O=C(Nc1cccc(F)c1)[C@@H]1CCCN1`: the inhibition is -0.32%.

Regarding `CC(C)CC(=O)NC(=S)NNC(=O)c1cccc([N+](=O)[O-])c1`, the inhibition is -0.72%.

Turning to `CC[C@]12c3[nH]c4cc(CCC(=O)N(C)C)ccc4c3CCN1C(=O)[C@@H](CC(=O)NCCCN(C)C)C[C@@H]2C(=O)N1CCN(C(=O)c2ccco2)CC1`, the inhibition is 3.91% (active).

As to `Cc1c(C(=O)Nc2ccccn2)oc2ccc(Br)cc12`, the inhibition was 8.27% (active).

With `Cc1nn(C(=O)c2ccoc2C)c(N)c1-c1ccccc1`, the inhibition is 3.82% (active).

As to `CC(=O)c1ccc(NC(=O)c2cc(-c3cccs3)on2)cc1`, the inhibition was 0.84%.

In the case of `CCOC(=O)c1c(S(=O)(=O)NCC(=O)Nc2ccc(C)cc2)c(C)n(C)c1C`, the inhibition was -0.57%.

On to `COc1ccccc1C(=O)NCCC(=O)NCC(c1ccco1)N1CCCCC1` (stereo not given), for which the inhibition was 0.45%.

As to `COc1cccc(NC(=O)CCc2nnc3ccc(N4CCC(C)CC4)nn23)c1`, the inhibition was -0.5%.

Take `CC(C)N1CCCCC(NC(=O)c2ccc3ccccc3c2)C1=O` (stereo not given): the inhibition was 0.26%.

Consider `CCCCn1nc(C(=O)N2CCc3ccccc32)c2ccccc2c1=O`, for which the inhibition is -1%.

Turning to `COc1ccc(N/N=C2/CCCCC2=O)cc1`, the inhibition was 4.31% (active).

On to `CCCc1cc(C(=O)Nc2ccc(Cl)cn2)cs1`, for which the inhibition was 16.1% (active).

For `NS(=O)(=O)c1ccc2nc(NC(=O)CS(=O)(=O)c3ccc(F)cc3)sc2c1`, the inhibition was 0.31%.

With `O=C(C1CCN(S(=O)(=O)c2ccccc2)CC1)N1CCN(C2CCCCC2)CC1`, the inhibition was 0.23%.

On to `CCN(CC(=O)Nc1ccc(C)c(S(=O)(=O)N(C)C)c1)Cc1ccccc1`, for which the inhibition was 0.23%.

`O=C(Nc1cc(F)ccc1F)c1ccc2c(=O)n3c(nc2c1)CCC3`: the inhibition is 3.87% (active).

Take `CCOC(=O)C1(Cc2ccccc2)CCN(Cc2cn(C(C)=O)c3ccccc23)CC1`: the inhibition is -0.4%.

Turning to `O=C(NCc1ccccc1)[C@H]1CCCN1C(=O)[C@H]1CCCN1C(=O)N1CCOCC1`, the inhibition was 0.17%.

`CCCCCCNC(=O)O[C@]12C[C@@H](C(=O)OC)[C@@H](C(=O)OC)C[C@@]1(O)CN(S(=O)(=O)c1ccc(C)cc1)C2`: the inhibition is -0.86%.

Turning to `O=C(Nc1ccc(Br)cc1)OCCN1C(=O)CCC12CCC(c1ccccc1)CC2` (stereo not given), the inhibition was 0.27%.

`Cc1cccc(C)c1NC(=O)c1ccc(CN2CCc3ccccc3C2)cc1`: the inhibition is -0.37%.

With `O=C(C1CCCO1)N(c1ccc(F)cc1)C1C=CS(=O)(=O)C1` (stereo not given), the inhibition is -0.69%.

As for `COc1ccc(N2CC(C(=O)NCCN3C(=O)S/C(=C\c4cccnc4)C3=O)CC2=O)c(OC)c1` (stereo not given), the inhibition was 4.36% (active).

In the case of `Cc1sc2nc(COC(=O)C(NC(=O)c3ccc(Cl)cc3Cl)C(C)C)[nH]c(=O)c2c1C` (stereo not given), the inhibition is -0.03%.

`COc1ccc(-c2c(NC(=O)c3ccco3)oc3ccc(Cl)cc3c2=O)cc1`: the inhibition was -0.46%.

In the case of `Cc1sc2ncnc(N3CCC(C(=O)Nc4ccc(F)cc4Cl)CC3)c2c1C`, the inhibition is 1.94%.

Consider `CN(C(=O)CSc1nnc(Nc2ccccc2)s1)C1CCS(=O)(=O)C1` (stereo not given), for which the inhibition is 0.34%.

`C=CCn1c(C)cc(C(=O)CN2C(=O)c3ccccc3C2=O)c1C`: the inhibition is 3.9% (active).

For `CCOc1ccc(N2CC(C(=O)NCc3ccccn3)CC2=O)cc1` (stereo not given), the inhibition is -0.17%.

For `C=CCn1c(SCC(=O)Nc2ccc(NC(C)=O)cc2)nc2sc(C)c(C)c2c1=O`, the inhibition was 4.82% (active).

Turning to `O=C(NCCc1ccccc1)Oc1ccc(Cl)cc1`, the inhibition is 0.42%.

For the molecule `O=C(CN1CCC(NC(=O)NCc2ccccc2)CC1)Nc1ccc2c(c1)OCCO2`, the inhibition is -0.91%.

As for `C/C(=N\Nc1nc2ccccc2[nH]1)c1cccs1`, the inhibition is 3.55%.

For the molecule `COCC(=O)N[C@@H]1C[C@@H]2O[C@@H](CO)CC[C@@H]2O[C@@H]1CCc1ccc(-c2ccccc2)cc1`, the inhibition was -0.14%.

For `O=C(C1CCCN1S(=O)(=O)c1ccccc1)N1CCc2ccccc2C1` (stereo not given), the inhibition is -0.56%.

Regarding `COC(=O)[C@H](C(C)C)N(CCCc1cn(Cc2ccccc2)nn1)S(=O)(=O)c1ccc(F)cc1Br`, the inhibition was -1.67%.

As for `Cc1cc(C)c(C)c(S(=O)(=O)N2CCN(C(=O)c3ccc4c(=O)n5c(nc4c3)CCC5)CC2)c1C`, the inhibition is 5.04% (active).

With `O=S1(=O)c2ccc(N3CCN(Cc4ccccc4F)CC3)cc2Oc2ccccc2CN1Cc1cn(Cc2ccc(Cl)cc2)nn1`, the inhibition is -0.86%.

As for `Cc1ccsc1C(=O)NC1CCCCC1C` (stereo not given), the inhibition is -0.66%.

For the molecule `COc1ccc(-c2cc(-c3nnc(SCc4ccc([N+](=O)[O-])cc4)n3N)[nH]n2)cc1`, the inhibition is -1.87%.

In the case of `CCc1ccc(Oc2coc3cc(O)ccc3c2=O)cc1`, the inhibition was 0.76%.

Consider `COC(=O)C1CN(Cc2cn(Cc3ccc(F)cc3)nn2)CCS(=O)(=O)N1Cc1ccc(Cl)cc1` (stereo not given), for which the inhibition was -0.95%.

On to `Cc1ccccc1NC(=O)COC(=O)c1ccc(Sc2ncn[nH]2)c([N+](=O)[O-])c1`, for which the inhibition was 2.48%.

In the case of `O=c1oc(/C=C/c2ccccc2)nc2ccccc12`, the inhibition is 5.78% (active).

With `O=C(NN=CC=Cc1ccccc1)C(O)C(O)C(=O)NN=CC=Cc1ccccc1` (stereo not given), the inhibition was 0.1%.

On to `CC(=O)Nc1cccc(C(=O)OCC(=O)c2ccc3c(c2)OCO3)c1`, for which the inhibition was 13.7% (active).

`O=C(COc1ccc(Br)cc1F)NCC1(N2CCCCC2)CCCCC1`: the inhibition was 0.06%.

Turning to `CCC(=O)NC(=Nc1nc2ccccc2s1)NC(=O)CC`, the inhibition was 3.92% (active).

With `COc1ccc(-n2c(SCC(=O)Nc3ccc(C)c(Cl)c3)nc3ccccc3c2=O)cc1`, the inhibition was -1.67%.

Consider `CCC(=O)Nc1ccc2c(c1)C(=O)N(C)[C@@H]1CC[C@@H](CC(=O)NCCc3ccccc3)O[C@H]1CO2`, for which the inhibition was 0.25%.

`CNC(=O)c1[nH]cnc1C(=O)N[C@@H](CC(C)C)C(=O)OC(C)(C)C`: the inhibition is -0.49%.

`O=C(c1ccncc1)N1CC[C@H]2[C@H](CCCN2Cc2ccc(F)cc2)C1`: the inhibition is -0.35%.

Turning to `Cc1ccc(Cn2cc(CN3[C@@H](CC(C)C)COc4ccc(Cl)cc4S3(=O)=O)nn2)cc1`, the inhibition was 0.88%.

Consider `O=C(O)c1ccccc1-c1ccccc1C(=O)Nc1ccccc1Br`, for which the inhibition was 2.05%.

With `CCOC(=O)[C@]12CCCC3=C1N(CCC3)C(=O)[C@@H](CC(=O)NCc1cccs1)C2`, the inhibition is 0.02%.

As to `CN1CCN(NC(=O)c2ccc(S(=O)(=O)N3CCCCCC3)cc2)CC1`, the inhibition is -0.23%.

Turning to `CN1C(=O)/C(=C/C=C2\SCCN2C)OC1=S`, the inhibition is 3.87% (active).

Take `CCCCCCNC(=O)O[C@H]1CN(C(=O)OC(C)C)N(C(=O)OC(C)C)[C@@H]2CN(S(=O)(=O)c3ccc(C)cc3)C[C@]12O`: the inhibition was 4.45% (active).

`O=C(NCc1cccs1)C1CCCN(S(=O)(=O)c2ccc([N+](=O)[O-])cc2)C1` (stereo not given): the inhibition is -0.52%.

Take `O=C(CCl)NC1CCCCN(Cc2cccc(C(F)(F)F)c2)C1=O` (stereo not given): the inhibition was -3.93%.

For `CN1C(=O)c2cc(NS(C)(=O)=O)ccc2OC[C@@H]2O[C@@H](CC(=O)NCc3ccc(-c4ccccc4)cc3)CC[C@H]21`, the inhibition was -0.35%.

With `CC(C)(O)C#Cc1ccc(CNC[C@H]2O[C@@H](n3cnc4c(=O)[nH]c(N)nc43)[C@H](O)[C@@H]2O)s1`, the inhibition is 5.95% (active).

Take `O=C(Nc1ccc([N+](=O)[O-])cc1)OCCc1ccccn1`: the inhibition is -0.01%.

For the molecule `Cc1ccsc1C(=O)OCC(=O)NCCc1ccccc1`, the inhibition was 3.66% (active).

As for `Cc1nc2cc(NC(=O)Nc3cccc(F)c3)ccc2n1C`, the inhibition was 5.18% (active).

On to `CS(=O)(=O)N(CC(=O)N/N=C/c1ccccn1)c1ccc(Oc2ccccc2)cc1`, for which the inhibition is -0.11%.

As for `COc1ccc(C#CCNCc2ccc(OC)cc2OC)cc1`, the inhibition is -1.39%.

`Cc1ccc(-n2c(SCC(=O)Nc3ccc(S(=O)(=O)Nc4nccs4)cc3)nnc2-c2ccccn2)cc1`: the inhibition is 0.28%.

Regarding `Brc1ccc2nc(-c3ccccc3)c(Cc3ccccc3)n2c1`, the inhibition is 0.67%.

Turning to `CCOC(=O)CNC(=O)CSc1ncccc1-c1nc2ccccc2[nH]1`, the inhibition is 0.2%.

With `CCOc1ccc(-n2c(SCC(=O)Nc3cc(C)c(NC(=O)c4ccccc4)cc3OC)nnc2-c2cccc(Cl)c2)cc1`, the inhibition is -2.96%.

Take `COc1ccc(C2CC=C(C(=O)O)C(c3ccccc3F)N2S(=O)(=O)c2ccc(C)cc2)cc1OC` (stereo not given): the inhibition is 0.7%.

`C/C(=N\OC(=O)c1ccccc1)c1c(C)nc2cc(C)ccn12`: the inhibition is -0.48%.

For `Cn1c(SCC(=O)c2cccs2)nnc1-c1ccco1`, the inhibition is 0.71%.

In the case of `CCN(CC)CCN(C(=O)c1ccc(N2C(=O)CCC2=O)cc1)c1nc2cc3c(cc2s1)OCO3`, the inhibition is 1.06%.

Consider `COc1ccnc(NC(=S)N2CCN(c3ncc(C(F)(F)F)cc3Cl)CC2)c1`, for which the inhibition was -0.4%.

Consider `O=C(NCCc1ccc(F)cc1)c1ccc(S(=O)(=O)N2CCCCC2)cc1`, for which the inhibition is -1.79%.

`Cc1ccc(OCc2nnc(SC/C=C/c3ccccc3)n2Cc2ccco2)cc1`: the inhibition was -0.46%.

For `CN(C)c1ccc(NC(=O)c2ccncc2)c2ccccc12`, the inhibition was -0.26%.

With `Cc1ccc(-n2c(SCC(=O)Nc3cccc4ccccc34)nnc2-c2ccccn2)cc1`, the inhibition is -0.57%.
